Several values for one entry are separate records, joined by “and”; a condition that tells them apart may be missing. Equal entries are not always repeated. The campaign covered roughly 5,500 compounds. About 2,000 (36%) were called active. Inconclusive results (about 18%) are left out. No stated cut-off is given here; in the data, active means normalized growth mostly below about 0.91 (no sharp cut-off); inconclusive means no clear call, values can overlap the other calls; inactive means mostly above about 0.92. This is one part of the list.
Assay: chemical genetic growth profiling, strain panel (AID 1159580);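 further: tested at 20 µM; growth read once vehicle control cultures reached saturation at 30 °C; 1 = growth at the plate median or of vehicle wells; lower values mean less growth of the strain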
Conditions: growth OD

Measured: normalized growth

Cc1cc(C(C)(C)C)c(O)c(C)c1CC1=NCCN1
inactive: S. cerevisiae deletion strains, locus YJR066W, strain TOR1, active compounds read low 0.928 | S. cerevisiae deletion strains, locus YJR075W, strain HOC1, active compounds read low 0.995 | S. cerevisiae deletion strains, locus YKL009W, strain mrt4, active compounds read low 1.01 | S. cerevisiae deletion strains, locus YKL068W, active compounds read low 1 | S. cerevisiae deletion strains, locus YKL085W, strain MDH1 (second series), active compounds read low 1 | S. cerevisiae deletion strains, locus YKL085W, strain MDH1, active compounds read low 1 | S. cerevisiae deletion strains, locus YKL160W, strain elf1, active compounds read low 1.02 | S. cerevisiae deletion strains, locus YKL190W, strain CNB1, active compounds read low 0.991 | S. cerevisiae deletion strains, locus YKR001C, strain vps1, active compounds read low 1.02 | S. cerevisiae deletion strains, locus YKR026C, strain gcn3, active compounds read low 1.01 | S. cerevisiae deletion strains, locus YKR091W, strain srl3, active compounds read low 0.996 | S. cerevisiae deletion strains, locus YLL001W, strain dnm1, active compounds read low 1.01 | S. cerevisiae deletion strains, locus YLL026W, active compounds read low 1.02 | S. cerevisiae deletion strains, locus YLL041C, strain sdh2, active compounds read low 1.01 | S. cerevisiae deletion strains, locus YLR027C, strain aat2, active compounds read low 1 | S. cerevisiae deletion strains, locus YLR039C, strain RIC1, active compounds read low 1.01 | S. cerevisiae deletion strains, locus YLR058C, strain SHM2, active compounds read low 0.991 | S. cerevisiae deletion strains, locus YLR102C, strain apc9, active compounds read low 1 | S. cerevisiae deletion strains, locus YLR113W, strain HOG1, active compounds read low 0.997 | S. cerevisiae deletion strains, locus YLR221C, strain rsa3, active compounds read low 1.01 | S. cerevisiae deletion strains, locus YLR258W, strain gsy2, active compounds read low 1 | S. cerevisiae deletion strains, locus YLR262C, strain YPT6 (second series), active compounds read low 1.02 | S. cerevisiae deletion strains, locus YLR262C, strain YPT6, active compounds read low 0.974 | S. cerevisiae deletion strains, locus YLR268W, strain sec22, active compounds read low 1.01 | S. cerevisiae deletion strains, locus YLR320W, strain mms22, active compounds read low 1.02 | S. cerevisiae deletion strains, locus YLR330W, strain CHS5, active compounds read low 0.999 | S. cerevisiae deletion strains, locus YLR342W, strain FKS1 (second series), active compounds read low 0.984 | S. cerevisiae deletion strains, locus YLR342W, strain FKS1, active compounds read low 1 | S. cerevisiae deletion strains, locus YLR357W, strain rsc2, active compounds read low 1.02 | S. cerevisiae deletion strains, locus YLR370C, strain arc18, active compounds read low 1.01 | S. cerevisiae deletion strains, locus YLR371W, strain rom2, active compounds read low 1.01 | S. cerevisiae deletion strains, locus YLR384C, strain iki3, active compounds read low 1.02 | S. cerevisiae deletion strains, locus YLR418C, strain cdc73, active compounds read low 1.02 | S. cerevisiae deletion strains, locus YML016C, strain PPZ1, active compounds read low 0.998 | S. cerevisiae deletion strains, locus YML032C, strain rad52, active compounds read low 0.999 | S. cerevisiae deletion strains, locus YML120C, strain ndi1, active compounds read low 1.01 | S. cerevisiae deletion strains, locus YML124C, strain tub3, active compounds read low 1.02 | S. cerevisiae deletion strains, locus YMR058W, strain fet3, active compounds read low 1.01 | S. cerevisiae deletion strains, locus YMR078C, strain ctf18, active compounds read low 1.02 | S. cerevisiae deletion strains, locus YMR125W, strain sto1, active compounds read low 1 | S. cerevisiae deletion strains, locus YMR129W, active compounds read low 1 | S. cerevisiae deletion strains, locus YMR205C, strain PFK2, active compounds read low 1.04 | S. cerevisiae deletion strains, locus YMR223W, strain ubp8, active compounds read low 1 | S. cerevisiae deletion strains, locus YMR231W, strain pep5, active compounds read low 1.01 | S. cerevisiae deletion strains, locus YMR263W, strain SAP30, active compounds read low 1 | S. cerevisiae deletion strains, locus YMR307W, strain GAS1, active compounds read low 0.985 and 0.998 | S. cerevisiae deletion strains, locus YNL067W, strain RPL9B, active compounds read low 0.988 | S. cerevisiae deletion strains, locus YNL071W, strain lat1, active compounds read low 1 | S. cerevisiae deletion strains, locus YNL128W, strain TEP1, active compounds read low 0.998 and 1.04 | S. cerevisiae deletion strains, locus YNL153C, strain GIM3, active compounds read low 0.996 and 1.01 | S. cerevisiae deletion strains, locus YNL175C, strain NOP13, active compounds read low 1 | S. cerevisiae deletion strains, locus YNL183C, strain NPR1, active compounds read low 0.936 | S. cerevisiae deletion strains, locus YNL197C, strain WHI3, active compounds read low 1.01 | S. cerevisiae deletion strains, locus YNL209W, strain ssb2, active compounds read low 1 | S. cerevisiae deletion strains, locus YNL224C, strain SQS1, active compounds read low 1.02 | S. cerevisiae deletion strains, locus YNL233W, strain BNI4, active compounds read low 1 | S. cerevisiae deletion strains, locus YNL248C, strain rpa49, active compounds read low 0.997 | S. cerevisiae deletion strains, locus YNL250W, strain rad50, active compounds read low 1.01 | S. cerevisiae deletion strains, locus YNL271C, strain bni1, active compounds read low 1.02 | S. cerevisiae deletion strains, locus YNL298W, strain CLA4, active compounds read low 0.982 | S. cerevisiae deletion strains, locus YNL307C, strain MCK1, active compounds read low 1.01 | S. cerevisiae deletion strains, locus YNL322C, strain KRE1 (second series), active compounds read low 1.03 | S. cerevisiae deletion strains, locus YNL322C, strain KRE1, active compounds read low 0.998 | S. cerevisiae deletion strains, locus YNR049C, strain mso1, active compounds read low 1.01 | S. cerevisiae deletion strains, locus YNR052C, strain pop2, active compounds read low 1.02 | S. cerevisiae deletion strains, locus YOL006C, strain TOP1, active compounds read low 1.01 | S. cerevisiae deletion strains, locus YOL012C, strain htz1 1.23 | S. cerevisiae deletion strains, locus YOL147C, strain pex11, active compounds read low 1.01 | S. cerevisiae deletion strains, locus YOR001W, strain rrp6, active compounds read low 0.97 | S. cerevisiae deletion strains, locus YOR061W, strain CKA2, active compounds read low 1 | S. cerevisiae deletion strains, locus YOR069W, strain VPS5, active compounds read low 0.997 | S. cerevisiae deletion strains, locus YOR070C, strain gyp1, active compounds read low 1.01 | S. cerevisiae deletion strains, locus YOR080W, strain dia2, active compounds read low 1 | S. cerevisiae deletion strains, locus YOR083W, strain WHI5 (second series), active compounds read low 1.02 | S. cerevisiae deletion strains, locus YOR083W, strain WHI5, active compounds read low 1.03 | S. cerevisiae deletion strains, locus YOR106W, strain vam3, active compounds read low 1.02 | S. cerevisiae deletion strains, locus YOR136W, strain idh2, active compounds read low 1 | S. cerevisiae deletion strains, locus YOR144C, strain elg1, active compounds read low 1 | S. cerevisiae deletion strains, locus YOR184W, strain ser1, active compounds read low 1.01 | S. cerevisiae deletion strains, locus YOR231W, strain MKK1, active compounds read low 1.01 | S. cerevisiae deletion strains, locus YOR265W, strain rbl2, active compounds read low 1 | S. cerevisiae deletion strains, locus YOR270C, strain vph1, active compounds read low 1.01 | S. cerevisiae deletion strains, locus YOR290C, strain snf2, active compounds read low 1.03 | S. cerevisiae deletion strains, locus YOR316C, strain cot1, active compounds read low 1 | S. cerevisiae deletion strains, locus YPL051W, strain arl3, active compounds read low 1.02 | S. cerevisiae deletion strains, locus YPL055C, strain LGE1, active compounds read low 0.983 | S. cerevisiae deletion strains, locus YPL078C, strain atp4, active compounds read low 1.01 | S. cerevisiae deletion strains, locus YPL106C, strain sse1, active compounds read low 1.04 | S. cerevisiae deletion strains, locus YPL240C, strain hsp82, active compounds read low 0.994 | S. cerevisiae deletion strains, locus YPL256C, strain CLN2, active compounds read low 0.961 | S. cerevisiae deletion strains, locus YPR119W, strain clb2, active compounds read low 1 | S. cerevisiae deletion strains, locus YPR141C, strain kar3, active compounds read low 1.01 | S. cerevisiae deletion strains, locus YPR163C, strain tif3, active compounds read low 1.02 | S. cerevisiae deletion strains, locus YPR167C, strain met16, active compounds read low 1.01 | S. cerevisiae deletion strains, strain wtn01, active compounds read low 1.01 | S. cerevisiae strains, strain wild type, active compounds read low 0.984
